Here are results for 48 compounds from PubChem BioAssay AID1259423 (Fisher Drug Discovery Resource Center, 2018).

In this assay the test system is Aedes aegypti neuropeptide Y-like receptor 7 (NPYLR7). The experiment in a line: agonists of mosquito NPYLR7 receptor, primary screen, cell-based, Aedes aegypti, calcium fluorescence, mosquito biting behavior (AID 1259423).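 Note: 0% = vehicle and 100% = reference agonist at the receptor.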 To be noted: HEK293T NPYLR7/Galpha15, GCaMP6s calcium fluorescence, at 10 µM, stronger effect = higher value.
Setting [1] is: measured here: Max-Min RFU normalised activation.

“And” between values parts separate entries of the source, which are not always exact repeats. Equal entries are not always repeated. The whole screen tested about 270,000 compounds, of which about 410 (0.15%) were called active. Cut-off read from the data, not from the text of the source: active = activation above about 40%; inactive = the rest, inconclusive results apart. The sample as a whole holds a higher share of actives than the screen did. Where a structure was tested more than once in an assay, its records may differ in their call.

As to `CCc1ccc(C2C(C#N)C(=N)SC(=N)C2C#N)cc1` (stereo unspecified), the activation was 0.645% (inactive). In addition, the activation under setting [1] is -2.49%.
On the same counts, the results for `COc1ccc(OCC(O)CN(Cc2cccn2C)CC2CCCO2)cc1` (stereo unspecified) are 18.8% (inactive) and 19.6%.
`COc1ccc(C(=O)NCCn2ncc3c(=O)n(Cc4cccc(C)c4)cnc32)cc1`: the activation is -1.65% (inactive). In addition, the activation under setting [1] turned out to be -7.02%.
In the case of `CCOC(=O)Nc1cc(=O)c2cc(C)ccc2o1`, the activation was 0.463% (inactive). In addition, under setting [1], the activation was determined as -6.18%.
Take `CN1CC2(CCCN(C(=O)c3cccc(Cn4cccn4)c3)CC2)OC1=O` (stereo unspecified): the activation was 33.4% (inactive). Besides, the activation under setting [1] is 15.5%.
With `O=C(NC1COC2(CCCCC2)C1)c1ccco1` (stereo unspecified), the activation was -4.17% (inactive). Also, the activation under setting [1] was -7.46%.
On to `CC(C)CC(NC1CCN(C(=O)c2ccccc2)CC1)c1ncnn1C` (stereo unspecified), for which the activation is 8.96% (inactive). Moreover, under setting [1], the activation is 6.07%.
Consider `CC(=O)N[C@H]1C[C@@H](c2c(C)nc3sccn23)O[C@@H](C2CCCCC2)C1`, for which the activation is 19.4% (inactive). Besides, the activation under setting [1] is 3.2%.
For `COCCNCC(=O)N(Cc1ccccc1)Cc1ccc(C)s1`, in that order: -5.15% (inactive) and -13.2%.
On the same counts, the results for `COc1cc(OC)cc(C(NC(=O)Cn2ccccc2=O)c2nccn2C)c1` (stereo unspecified) are 5.09% (inactive) and 2.46%.
For `CON(C)C(=O)c1cccc(CN2CCS(=O)(=O)CC2)c1`, the activation is 7.7% (inactive). Besides, under setting [1], the activation is 4.38%.
On the same counts, the results for `COc1cccc(CSc2nnc(CNC(=O)Nc3cc(OC)cc(OC)c3)n2-c2ccc([N+](=O)[O-])cc2)c1` are 22.3% (inactive) and 16.8%.
For `Brc1ccc2nc(-c3ccccc3)c(NC3CCCCC3)n2c1`, in that order: -4.85% (inactive) and 5.22%.
Take `CCCC(C(=O)OCCN(CC)CC)(c1ccccc1)c1ccccc1`: the activation was 3.25% (inactive) and -1.52% (inactive) and 68.5% (active). Under setting [1], the activation is -42.8% and -5.9% and 58.4%.
As for `CCN(CC)C(=O)C1(C)CCN1C(=O)Cc1ccc(-c2ccccc2)cc1` (stereo unspecified), the activation is 4.71% (inactive). In addition, the activation under setting [1] was 3.32%.
For `O=C(O)c1[nH]ncc1CN1CCc2onc(-c3ccc(C(F)(F)F)cc3)c2C1`, the activation is 78.5% (active). Besides, the activation under setting [1] stood at 41.2%.
For `CCCCN(C)C(=O)c1cnn(-c2ccccc2)c1`, in that order: 0.0336% (inactive) and -1.33%.
On the same counts, the results for `Cn1cc(NC(=O)Nc2cccc(N3CCCCCC3)c2)cn1` are 8.13% (inactive) and 3.07%.
On to `Cc1cnccc1N1CCCN(C(=O)[C@H](N)CC(C)C)CC1`, for which the activation is 8.21% (inactive). Besides, under setting [1], the activation came to 7.83%.
For `CC1CN(C(=O)NCC(C)N(C)c2ccccc2)CC(C)O1` (stereo unspecified), in that order: 4.84% (inactive) and 1.94%.
On the same counts, the results for `COc1ccc(N2C(=O)/C(=C\c3ccc(N(C)C)cc3)SC2=S)cc1` are -3.18% (inactive) and -7.36%.
On to `O=C(NC1Cc2ccccc2C1)c1ccc(-c2cc(-c3cccc(C(F)(F)F)c3)n[nH]2)cc1`, for which the activation is 25.1% (inactive). Further, under setting [1], the activation amounted to 16.8%.
On the same counts, the results for `CC1CN(c2ccc(/C=C(\C#N)c3nc4ccccc4[nH]3)o2)CC(C)O1` (stereo unspecified) are 81.4% (active) and 110%.
For the compound `c1ccc(Nc2nc(-c3ccco3)nc3ccccc23)cc1`, the activation is -1.91% (inactive). In addition, under setting [1], the activation turned out to be 4.58%.
Regarding `COc1ccc(C2SCCN2C(=O)c2cc3cc(Br)ccc3oc2=O)cc1` (stereo unspecified), the activation was 1.99% (inactive). Also, under setting [1], the activation was determined as -4.59%.
For `c1ccc2c(-c3noc4c3CN(CC3CCCO3)CC4)cccc2c1` (stereo unspecified), in that order: 14.2% (inactive) and 6.24%.
On the same counts, the results for `c1csc(-c2nc(CSc3nnc(-c4cccs4)n3C3CC3)co2)c1` are -0.388% (inactive) and 7.96%.
As for `COc1ccc(CCN2CCC(CN(C)C(=O)c3ccoc3)CC2)cc1`, the activation is 13.3% (inactive). Under setting [1], the activation was found to be 6.16%.
For `CC(C)c1ccc(C(=O)NCc2ccccc2CS(=O)(=O)N2CCOCC2)cc1`, in that order: -3.68% (inactive) and -3.21%.
Regarding `CCC(CO)[n+]1c(C)cc(C=C2Sc3ccccc3N2CC)cc1C` (stereo unspecified), the activation is 56.5% (active). Further, the activation under setting [1] amounted to 44.4%.
For `CCC1CCCCN1C(=O)CSc1c(C)[nH]c2ccccc12` (stereo unspecified), in that order: -1.59% (inactive) and -2.64%.
For `COc1ccc(OC)c(S(=O)(=O)N2CCCC(c3nc4ccccc4s3)C2)c1` (stereo unspecified), in that order: -8.36% (inactive) and -7.77%.
For `COc1cccc(CN(CC(O)COCC(C)C)CC2CCCO2)c1` (stereo unspecified), in that order: 23.7% (inactive) and 17.6%.
With `Cc1c(NC(=O)C(C)(C)c2ccccc2)cccc1C(=O)N1CCOCC1`, the activation was 2.93% (inactive). The activation under setting [1] was 1.78%.
With `C/C=C\COC1CCCN(C(=O)COc2ccc(Cl)cc2)C1` (stereo unspecified), the activation was -4.16% (inactive). Also, under setting [1], the activation was -5.2%.
On to `CCOC(=O)OC(C)OC(=O)C1N2C(=O)C(NC(=O)[C@H](N)c3ccccc3)C2SC1(C)C` (stereo partly specified), for which the activation is -11.5% (inactive). In addition, the activation under setting [1] turned out to be -16.7%.
Consider `CCc1nc2ccc(C(=O)N(C)Cc3ccco3)cn2c1N(C)CCC(C)C`, for which the activation was -5.57% (inactive). Also, the activation under setting [1] is -12.5%.
For the compound `CC(C)COCC(O)CN(Cc1cccn1C)CC1CCCO1` (stereo unspecified), the activation was 43.6% (active). For the same compound, under setting [1], the activation was found to be 42.4%.
For `Cc1nn(C)cc1N1C(=O)c2cccc3c([N+](=O)[O-])ccc(c23)C1=O`, in that order: -4.56% (inactive) and -14.9%.
For `CCCN(C(=O)Cn1nc(C)c2ccccc2c1=O)[C@@H]1CCCC[C@H]1O`, in that order: 0.206% (inactive) and -0.142%.
Consider `COc1ccc(CC(=O)OCc2ccc(COC(=O)Cc3ccc(OC)c(OC)c3)cc2)cc1OC`, for which the activation was -2.95% (inactive). Besides, the activation under setting [1] came out at -6.45%.
On to `O=C1Nc2ccccc2C1=NN=C(C(=O)c1ccccc1)c1ccccc1`, for which the activation was 11.7% (inactive). The activation under setting [1] turned out to be 10.9%.
For `Cc1c(-c2ccccc2)c(=O)oc2c3c(ccc12)OCN(Cc1cccnc1)C3`, in that order: -8.96% (inactive) and -15.9%.
Regarding `Cc1csc(N(C)C(=O)c2cc(N3CCNC3=O)ccc2F)n1`, the activation was -7.45% (inactive). In addition, the activation under setting [1] came out at -7.61%.
For `Cc1csc(=O)n1CCC(=O)OC(C)C(N)=O` (stereo unspecified), in that order: 1.77% (inactive) and 0.428%.
On the same counts, the results for `CN(Cc1cc(-c2ccncc2)no1)Cc1cn[nH]c1-c1cccc(F)c1` are 1.92% (inactive) and 4.35%.
Turning to `COc1ccc(C=CC(=O)c2ccc(I)cc2)cc1OC`, the activation is 1.5% (inactive). The activation under setting [1] worked out at 6.21%.
Consider `Cc1ccc(CN(CCN2CCOCC2)CC(O)c2ccccc2)s1` (stereo unspecified), for which the activation is 1.67% (inactive). Also, the activation under setting [1] is 15.8%.
